The campaign covered roughly 280,000 compounds. About 2,600 (0.93%) were called active. Not shown: some 8% with an inconclusive outcome. For the sample, actives were picked, then their nearest neighbours and some compounds at random. A number with no mark means an inactive call. Calls follow the shape of the dose curve; as a rule, active = well fitted curve in the direction sought with a large enough effect; inconclusive = small, poorly fitted or top-dose-only effect; inactive = flat fitted curve, though single readings scatter.
% is scaled to controls: 0 for no effect and ±100 for the full control effect; potency is read from the fitted curve at half-maximal effect; tags tell the direction and shape of the fitted curve or compound fluorescence and quenching.

The nature of this test: Counterscreen qHTS for Inhibitors of Tau Fibril Formation, Fluorescence Polarization. Also: nearly all actives have a fitted effect of over 55% in size. Particulars: tau K18 P301L Alexa594 fluorescence, heparin fibrillization; series mostly up to 57.7 µM; activity change, negative = decrease: at the top concentration. The method in brief: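 Human tau K18 P301L (15 uM unlabeled, 0.24 uM Alexa 594-labeled) in 100 mM sodium acetate pH 7 with 20 uM heparin, 6 hr at 37 C. ThT 30 uM added, 1 hr ambient; Alexa 594 FP and total fluorescence read at 555/632 nm.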
For `CCN(CCCNC(=O)c1cc2c(=O)n(CC)c3ccccc3c2s1)Cc1ccccc1`, the “activity change, negative = decrease” value is -15.7%. With `COc1ccc(Nc2nc(Cl)nc(NCc3ccco3)n2)cc1`, the “activity change, negative = decrease” value was -5.38%. In the case of `COc1cccc(NC(=O)Nc2ccc3c(c2)N(C)C(=O)c2ccccc2S3)c1`, the “activity change, negative = decrease” value is -4.99%.

Consider `Cc1cc2c(cc1S(=O)(=O)CCC(=O)Nc1ccc(OC(F)(F)F)cc1)OCC(=O)N2`, for which the “activity change, negative = decrease” value is -24.4%. In the case of `Cc1c(C(=O)Nc2cccc(Cl)c2)oc2ccc(S(=O)(=O)N3CCOCC3)cc12`, the “activity change, negative = decrease” value was -21.2%. Regarding `COc1ccccc1Oc1nc(-c2cccnc2)nc2ccccc12`, the “activity change, negative = decrease” value is -19.1%. Take `CCC(=O)c1ccc(OCC(=O)Nc2ccc3nc(C)sc3c2)cc1`: the “activity change, negative = decrease” value was -5.88%. With `COc1ccccc1Nc1ncnc2c1oc1ccccc12`, the “activity change, negative = decrease” value was -17.5%.

On to `COc1ccc2c(c1OC)C(=O)c1ccccc1C2=O`, for which the “activity change, negative = decrease” value was -4.24%. As to `Cc1ccc(CN2CCc3nc(N4CCN(C)CC4)ncc3C2)cc1`, the “activity change, negative = decrease” value was -1.13%.

As for `O=C(CN1CCN(c2ccc(O)cc2)CC1)Nc1cc(S(=O)(=O)N2CCOCC2)ccc1Cl`, the “activity change, negative = decrease” value is -11.7%. On the same count and under the same terms, for `COc1ccc(-n2nc(C(=O)NCCc3ccc(Cl)cc3)c3c4ccccc4n(C)c3c2=O)cc1Cl` the value was -6.96%; for `COc1ccc(CCNC(=O)Cn2c(=O)cc(C(F)(F)F)c3c(C)nn(C)c32)c(OC)c1`, -5.48%.

For the compound `COc1ccc(NC(=O)C(=O)NCC(=O)Nc2cccc(C(F)(F)F)c2)cc1`, the “activity change, negative = decrease” value is 6.59%.

As to `Cc1ccc(C2c3[nH]c4ccccc4c3CCN2C(=O)c2cccc(C)c2)cc1` (centres undefined), the “activity change, negative = decrease” value was -15.6%. As to `C=C(C)COc1ccc(-c2n[nH]c(C)c2-c2ccccc2)c(O)c1`, the Potency is 15.8 µM [quencher] (active). Regarding `Cc1c(C(=O)Nc2ccccc2)sc2nc3n(c(=O)c12)CCCCC3`, the “activity change, negative = decrease” value is -18.3%. In the case of `O=C(Nc1ccccc1F)C(c1ccccc1)N1Cc2ccccc2C1=O` (centres undefined), the “activity change, negative = decrease” value was -6.79%. Consider `CCn1c2ccccc2c2cc(NC(=O)Nc3ccc([N+](=O)[O-])cc3C)ccc21`, for which the Potency was 8.91 µM [quencher] (active). `Oc1ccc(CNc2ccccc2O)cc1`: the Potency was 17.8 µM [quencher] (active). For the compound `COc1ccc(C(=O)NCC(c2ccc(N(C)C)cc2)N2CCc3ccccc32)c(OC)c1` (centres undefined), the “activity change, negative = decrease” value was -24.1%. Same read-out and setting: for `CCN(CC)CCNC(=O)Cn1ncc2c3ccccc3n(Cc3ccccc3C)c2c1=O` the value was -13.4%. As to `Cn1c(CCN2CCCCCC2)nc2cc(NC(=O)Nc3ccccc3)ccc21`, the Potency was 15.8 µM [quencher] (active). For `O=C(CSc1nc(C2CC2)nc2ccccc12)Nc1ccc2c(c1)OCCO2`, the “activity change, negative = decrease” value is -17%. On the same count and under the same terms, for `CCc1ccc(CNC(=O)c2ccc(CS(=O)c3ccc(Br)cc3)o2)cc1` (centres undefined) the value was -8.58%. On the same count and under the same terms, in the case of `Cc1cc(O)ccc1-c1cnc2ccccc2n1` it was -23.3%. Consider `COc1ccc2nc(Nc3nc4ccc(NC(C)=O)cc4s3)sc2c1`, for which the Potency is 12.6 µM [quencher] (active).

Regarding `O=C(Nc1cc(Cl)cc(Cl)c1)c1ccc2c(c1)N(Cc1cccc(Cl)c1)C(=O)c1ccccc1S2=O` (centres undefined), the “activity change, negative = decrease” value is -14.3%. As to `O=C(CC1N=C2c3ccccc3N=C(SCc3cccc(Cl)c3)N2C1=O)NCc1ccc2c(c1)OCO2` (centres undefined), the “activity change, negative = decrease” value was -27.4%.

On to `COc1cccc(N2CCN(C(=O)CCCCCn3c(=O)[nH]c4ccccc4c3=O)CC2)c1`, for which the “activity change, negative = decrease” value was -25.4%.

In the case of `CCN(CCCNC(=O)c1ccc(Sc2ccc(C)cc2)c(NC(C)=O)c1)c1cccc(C)c1`, the “activity change, negative = decrease” value is -23.8%. Same read-out and setting: for `O=C(O)c1ccc2c(c1)N(Cc1ccc(F)cc1)C(=O)c1ccccc1S2=O` (centres undefined) the value was 0.615%; for `CCc1cc2c(cc3c(=O)n(CC(=O)N4CCN(c5cc(Cl)ccc5C)CC4)ncn32)s1`, 0.522%. On to `Oc1ccc2ccccc2c1N=Nc1nccs1`, for which the Potency is 12.6 µM [quencher] (active). As for `CN(c1ccc(OCC(=O)OCC(=O)Nc2cccc([N+](=O)[O-])c2)cc1)S(=O)(=O)c1ccc(F)cc1`, the Potency was 10 µM [quencher] (active). For the compound `COc1ccc2[nH]cc(CCNc3nc(-c4cccc(NS(C)(=O)=O)c4)nc4ccccc34)c2c1`, the Potency is 28.2 µM [quencher] (active). For `O=C(CCN1C(=O)c2ccccc2C1=O)Nc1ccncc1`, the “activity change, negative = decrease” value is 8.74%. In the case of `Cc1cc(Nc2ccccc2)n(C(=O)c2ccc(N)cc2)n1`, the Potency was 25.1 µM [quencher] (active).

As to `Cc1cccc(OCCSc2nc3ccccc3n2CC(=O)N2CCCCC2)c1C`, the “activity change, negative = decrease” value is -7.58%. Take `NS(=O)(=O)c1ccc(CCNC(=O)Nc2ccc(Cl)cc2)cc1`: the “activity change, negative = decrease” value was 15.1%. On to `CCN(CC)c1ccc(/C=N/Nc2nc(C)cc(C)n2)c(O)c1`, for which the “activity change, negative = decrease” value was 2.1%. As for `COc1ccc(OC)c(CNC(=O)CN2C(=O)CCn3nc(-c4cn(C)c5ccccc45)cc32)c1`, the “activity change, negative = decrease” value was -14.3%. Same read-out and setting: in the case of `O=C(Nc1ccc(F)cc1F)c1ccc2c(=O)n3c(nc2c1)CCCCC3` it was -19.9%. The same measure, in the same setting: for `CCn1c2ccccc2c2cc(NC(=O)CNC)ccc21` the value was -25.8%. Still for that read-out and setting: for `CCOc1ccc(CCNC(=O)c2ccc3c(c2)sc2nc(-c4ccc(F)cc4)cn23)cc1OCC` the value was -23.8%; for `Cc1ccc(S(=O)(=O)NCc2nc3nc(C)cc(C)n3n2)cc1`, -11%. Consider `CCc1ccc(NC(=O)c2sc3nc4c(cc3c2N)CN(CC)CC4)cc1`, for which the Potency is 20 µM [quencher] (active). As for `O=C(CC1SC(=Nc2ccccc2)N(Cc2ccccn2)C1=O)Nc1cccc(Cl)c1` (centres undefined), the Potency is 10 µM [quencher] (active).

For the compound `COc1ccc(C(=O)Nc2ccc3nc(N4CCCCC4)cc(C)c3c2)cc1OC`, the Potency is 10 µM [quencher] (active). With `CCc1ccccc1NC(=O)N1CCN(C(=O)c2nsc3ccccc23)CC1`, the “activity change, negative = decrease” value was -5.01%. For the compound `COc1cccc(Nc2nc3ccccc3c3nncn23)c1`, the “activity change, negative = decrease” value is -28.2%. With `COc1ccc(Br)cc1C1CC(=O)Nc2c1c(C)nn2-c1nc(C)cc(C)n1` (centres undefined), the “activity change, negative = decrease” value was 2.83%. On to `COc1ccccc1/C=C/c1nc(C#N)c(NC(C)c2ccccc2)o1` (centres undefined), for which the Potency was 11.2 µM [quencher] (active). For the compound `Cc1ccc(C(=O)Nc2c(C(=O)NC(C)(C)C)oc3ccccc23)cc1`, the “activity change, negative = decrease” value is -21.4%. Still for that read-out and setting: in the case of `Cc1ccc(C(=O)NNC(=O)c2cc3cc4ccccc4nc3s2)cc1` it was -2.3%; in that of `Cc1ccc(NC(=O)c2cc(-c3ccc(C)o3)nc3ccccc23)nc1`, -11.4%; in that of `CCCC(=O)Nc1ccc(NC(=O)c2sc3ccccc3c2Cl)cc1`, -3.72%.

On to `Cc1ccc(OC(=O)CCC(=O)Nc2ccc(Br)cc2)cc1`, for which the “activity change, negative = decrease” value was 5.66%. With `COc1cccc(CNC(=O)Cc2csc3nc(-c4ccccc4)cn23)c1`, the “activity change, negative = decrease” value was -4.57%. Take `Cc1cc(Nc2ccccc2)nc(N)n1`: the “activity change, negative = decrease” value is 1.59%. For `COc1ccc(CCNC(=O)C(=O)NCC(c2ccco2)S(=O)(=O)c2cccs2)cc1OC` (centres undefined), the “activity change, negative = decrease” value is -16.5%. The same measure, in the same setting: for `CCc1ccc(C2C(C(=O)Nc3ccccc3)=C(C)Nc3c(C(=O)Nc4ccc(C)cc4)cnn32)cc1` (centres undefined) the value was -17.3%; for `COc1ccc(OC)c(NC(=O)CCN2CCC(C)CC2)c1`, -2.57%. Take `COc1ccc(NC(=O)c2sc(N)nc2-c2ccccc2)cc1`: the “activity change, negative = decrease” value is -10.4%.
